This is one part of a sample in which hits are shown more often than they occur.
Pf Dd2 growth – inhibitors of Plasmodium falciparum Dd2 growth. P. falciparum Dd2 growth, SYBR Green, 72 h. Potency, µM (titrated, usually from 28.9 µM), usual class: inhibitors. hit rate 4.3% among 120,000. AID 1347417; active = well fitted inhibition curve with a large enough effect; note: nearly all actives have a fitted effect of over 65% in size
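Readout: SYBR Green fluorescence, 485 nm excitation, 535 nm emission, after ~16 h lysis at 37C. Before that, Dd2-infected red cells (2.5% hematocrit) grew 72 h with compound, 29 uM top final concentration.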
A number is an active result; 0 = inactive; ! = not confirmed by another sample; [ ] = dose if it differs, or a comment.

SMILES	Pf Dd2 growth
CC(C)(C)OC(=O)N1CC(c2ccccc2)C1	0
CS(=O)(=O)N1CCC(OC2CCN(C(=O)NC3CCCCC3)CC2)CC1	0
COc1ccc(CNC(=O)C[C@@H]2[C@H](O)CCC3[C@](C)(CO)[C@H](OC(=O)NC(C)C)CC[C@]32C)cc1 (some centres not stated)	0
NC(=O)N1CCCC(C(=O)NCCc2nc(-c3ccccn3)no2)C1 (configuration not stated)	0
Cn1cnc(C(=O)N2CCCC(c3nc(-c4cccnc4)no3)CCNC(=O)CC2)c1 (configuration not stated)	0
COC(=O)c1c(NC(=O)COc2cc(C)ccc2C(C)C)sc2c1CCC(C)C2 (configuration not stated)	0
O=C(Nc1ccccc1)N1CCC(Oc2ccccc2-c2nc(-c3cnccn3)no2)C1 (configuration not stated)	0
O=[S+]1([O-])NC2(CCCN(Cc3ccc(C(F)(F)F)cc3)C2)COc2ccccc21 (configuration not stated)	0
Cc1ccc(C(=O)N2CCC3(CC2)CC(CO)N(C(=O)c2ccccc2)C3)cn1 (configuration not stated)	0
COc1ccc(CNC(=O)CSc2ncc3c(n2)-c2cc(Cl)ccc2N(Cc2ccccc2)S3(=O)=O)cc1	0
C#CCNC(=O)C[C@@H]1c2nc(NC(=O)c3ccc(F)cc3)sc2C[C@@H]2[C@](C)(CO)[C@H](O)CC[C@]21C	0
CC(C)(C)C1CCC2(CC1)NC(=O)N(CC(=O)Nc1ccc3c(c1)OCCO3)C2=O (configuration not stated)	7.94µM
Cc1ccc(CN2C(=O)NC3(CCN(C(=O)c4ccc(C(C)(C)C)cc4)C3)C2=O)cc1 (configuration not stated)	0
Cc1c(-c2ccccc2)c(=O)oc2c(CN3CCOCC3)c(O)ccc12	8.91µM
CCCN(CCC)CCNC(=O)C1CCN(c2nc3ccc(CC)cc3s2)CC1	7.08µM
Cn1ccc(C(=O)NCc2nnc3n2C(C(=O)NCc2ccc(F)cc2)CC3)n1 (configuration not stated)	0
O=Cc1ccc(-c2ccc(C(=O)O)cn2)cc1	0
O=C([C@H]1C[C@H](Oc2ccccc2)CN1C(=O)NC1CCCCC1)N1CCOCC1	0
CN(Cc1ccc(N2CCOCC2)cc1)C(=O)[C@H]1CN(Cc2ccccc2)C[C@H]1C(=O)O	0
COc1ccc(OC)c(NC(=O)c2c(NCc3cccs3)sc3c2CCCCC3)c1	8.9µM
CN1CCN(Cc2c(O)ccc3cc(-c4ccc(Cl)cc4)c(=O)oc23)CC1	5µM
O=c1[nH]c(N2CCOCC2)nc2c1CCN(Cc1cc(F)ccc1F)CC2	0[5.79 µM]
CCN1CCN(Cc2c(O)ccc3c(C)c(-c4ccc(OC)cc4)c(=O)oc23)CC1	5µM
CCOCCCn1c(=N)c(C(=O)NC2CCCC2)cc2c(=O)n3cccc(C)c3nc21	2.24µM
C[C@@H]1CN(C(=O)c2scc3c2CCCC3)C[C@@]1(O)C1CC1	0
SMILES	Pf Dd2 growth
COc1ccc(CNC(=O)Cc2c(C)c3cc4c(C)coc4c(C)c3oc2=O)cc1	0
CCC1Oc2ccc(NC(=O)C3CCCC3)cc2CN(Cc2ccccc2Cl)C1=O (configuration not stated)	0
CNC(=O)[C@@H]1C[C@H](Oc2ccccc2)CN1C(=O)Cn1nc(C)cc1C	0
COc1ccc(OCC(=O)Nc2ccc3c(c2)nc(CCNC(=O)c2ccco2)n3C)cc1	0
Cc1ccc(C)c(Nc2nn3c(=O)c4ccc(C(=O)NCCc5ccccc5)cc4nc3s2)c1	0
CC(C)CCNC(=O)c1cnc2n1CCN(Cc1c[nH]c3ccccc13)CC2	0
Cc1ccc(OCc2nc(C3CN(C(=O)C4CCCO4)C3)no2)cc1 (configuration not stated)	0
Clc1ccc(-c2noc3ncnc(NCCCN4CCN(c5ccccc5)CC4)c23)cc1	11µM
CCCN1CCN(CCCNC(=O)c2cc3c(=O)[nH]c4ccccc4c3s2)CC1	12.6µM
O=C(c1nccc2ccccc12)N1CCC(n2cc(-c3nc(C4CC4)no3)nn2)C1 (configuration not stated)	0
CC(C)c1noc(-c2cccn3c(CNC(=O)c4ccccn4)nnc23)n1	0
O=[S+]([O-])(c1cccs1)N1CCCN(c2nc3ncccc3o2)CC1	0
Cc1ccc(CN2CCc3ncc(C(=O)NCc4ccccc4)n3CC2)o1	0
Fc1ccc(Nc2nc(-c3cccc(Cl)c3)c3c(n2)-c2ccccc2OC3)c(F)c1	0
COCCN1C(=O)c2ccccc2C(C(=O)Nc2cccc(NC(C)=O)c2)C12CCCCC2 (configuration not stated)	0
Cc1noc(C)c1Cc1ccc(C(=O)NCC2Cn3cccc3C(=O)N2C)o1 (configuration not stated)	0
CS(=O)(=O)c1ccc(CN2CC[C@H](c3nc4ncccc4[nH]3)C2)cc1	0
O=S(=O)(c1ccccc1F)N1CCC(n2cnnc2C2CC2)CC1	0
CCOC(=O)C1CCN(S(=O)(=O)c2cc3c4c(c2)CC(=O)N4CCC3)CC1	10µM
O=C1Cc2c(-c3ccsc3)n[nH]c2CN1Cc1ccccc1	5.62µM
O=C(C1CCCCC1)N1CCC(OC2CCN(Cc3ccccc3)CC2)CC1	0
O=C1NCCCCCN(C(=O)NC2CCCCC2)[C@@H]2C[C@@H](C(=O)N3CCc4ccccc4C3)C[C@H]12	8.91µM
COc1ccc(-c2ccc(NS(=O)(=O)c3ccccc3Cl)cc2)nn1	11µM
CCOc1ccc(NC(=O)Cn2c(N3CCN(c4ccccc4)CC3)nc(C)cc2=O)cc1	0
CCN1C(=O)CCC2(C(=O)Nc3ccc(C)cc3)CCCC=C12 (configuration not stated)	0
SMILES	Pf Dd2 growth
CC1=C(C(=O)Nc2ccccc2)C(c2cc(C)ccc2C)N2C(CC(=O)N3CCCC3)=CSC2=N1 (configuration not stated)	0
O=C1CC(c2ccccc2)N(Cc2ccncc2)CCCN(C(=O)c2ccc3ccccc3n2)CCN1 (configuration not stated)	0
COCCN1C(=O)c2ccccc2C(C(=O)NCCC2=CCCCC2)C12CCCC2 (configuration not stated)	0
O=C(NCCc1ccccc1)c1ccc(Cn2c(SCc3ccc(F)cc3)nc3cccnc32)cc1	0
Cc1noc(CC2CCN(C(=O)C(C)Oc3ccc4ccccc4c3)CC2)n1 (configuration not stated)	0
CCOC(=O)c1ccc(N2C(=O)c3n[nH]c(-c4cccs4)c3C2c2ccc(C(C)C)cc2)cc1 (configuration not stated)	0
COC(=O)c1scc(-c2ccc(C)cc2)c1S(=O)(=O)Nc1ccc(NC(C)=O)cc1	0
Cc1ccccc1CN1CC[C@H](c2nc3ncccc3[nH]2)C1	32µM
CCc1ccc(Oc2nc3c(C)cccn3c(=O)c2/C=C(\C#N)c2nc3ccccc3s2)cc1	0
CN1Cc2ncnc(NCC3CC3)c2CN(c2ccccc2)C1=O	0
COc1ccc(Nc2nc(-c3ccccc3)c3cc(Br)ccc3n2)cc1	0
Cc1ccc(C)c(Cn2c(-c3ccc(F)cc3)nc(C)c(CCO)c2=O)c1	0
COc1ccc(-c2noc(-c3cccn3CC(=O)Nc3cccc(C)c3)n2)cc1F	0
Cc1ccccc1Cn1nc2n(c1=O)CCCCC2	0
CC(C)C1CN(C(=O)OC(C)(C)C)C(C)CN1 (configuration not stated)	0
COc1ccc(Nc2ncc(C(=O)Nc3cccc(Cl)c3)c3ccccc23)cc1	0
Cc1ccccc1N1Cc2c(NCC3CCCCCC3)ncnc2N(C)CC1=O	0

Screens (PubChem)
